The supplement of paper PMC5662767
Structures can show the parent of a compound that is named as a salt.

System: Drosophila S2 cl14 SmoIP sensor cells
Test: normalized SmoIP GFP fluorescence (untreated unstimulated = 0%, untreated Hh-stimulated = 100%); higher = more Smo activation sensor fluorescence
Conditions: compound concentration: 2 uM, 24 h
[1] = stimulation: Hh conditioned medium (+Hh)
[2] = stimulation: mock conditioned medium (-Hh)
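Also: flow cytometry read-out as median GFP intensity of gated cells, compounds added 30 min before Hh-conditioned or mock medium, mock-treated cells serving as unstimulated baseline.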

Compound | normalized SmoIP GFP fluorescence [1] [%] | normalized SmoIP GFP fluorescence [2] [%]
CC(C)(CO)c1cc2cc(NC(=O)C3(c4ccc5c(c4)OC(F)(F)O5)CC3)c(F)cc2n1C[C@@H](O)CO | 104 | -3.39
Nc1cccc2c1CN(C1CCC(=O)NC1=O)C2=O (stereo not drawn) [Lenalidomide] | 115 | 28.7
O=c1n(CCCN2CCN(c3cccc(Cl)c3)CC2)nc2ccccn12 [trazodone-hydrochloride-desyrel] | 172 | -8.23
O=C(Nc1ccccc1)Nc1ccc(-c2ccc(C(=O)[C@@H]3CCC[C@H]3C(=O)O)cc2)cc1 | 128 | -11
O=C(O)Cc1ccccc1Nc1c(Cl)cccc1Cl [Diclofenac-sodium] | 110 | 4.03
Cc1ccccc1-n1c(Cn2nc(-c3cccc(O)c3)c3c(N)ncnc32)nc2cccc(C)c2c1=O | 101 | -5.98
C=C(C)[C@@H]1CC[C@]2(C(=O)O)CC[C@]3(C)[C@H](CC[C@@H]4[C@@]5(C)CC[C@H](O)C(C)(C)[C@@H]5CC[C@]43C)[C@@H]12 [betulinic-acid] | 97 | -2.93
COC1=C2C[C@@H](C)C[C@H](OC)[C@H](O)[C@@H](C)/C=C(\C)[C@H](OC(N)=O)[C@@H](OC)/C=C\C=C(/C)C(=O)NC(=CC1=O)C2=O [geldanamycin] | 209 | 46.6
CC(=O)O/N=C1\C(=O)N(Cc2cc(Cl)ccc2Cl)c2ccc(Cl)cc21 | 106 | -2.93
CN1C2CCCC1CC(NC(=O)c1nn(C)c3ccccc13)C2 (stereo not drawn) [Granisetron-Hydrochloride] | 103 | 3.72
C/C(=C\C(=O)Nc1ccccc1C(=O)O)c1ccc2ccccc2c1 | 109 | -2.42
Cn1cnc2c(F)c(Nc3ccc(Br)cc3F)c(C(=O)NOCCO)cc21 | 138 | 23
c1ccc2c(CC3=NCCN3)cccc2c1 [Naphazoline-hydrochloride-Naphcon] | 118 | -11.6
CN1CCC[C@@H]1Cc1c[nH]c2ccc(CCS(=O)(=O)c3ccccc3)cc12 [eletriptan-hydrobromide] | 106 | -2.71
CCn1cc(-c2ccnc3[nH]c(-c4cccc(CN(C)C)c4)cc23)c(-c2ccc(NC(=O)N(C)C)cc2)n1 | 173 | -0.747
CCOC(=O)CCNc1cc(N2CCc3ccccc3CC2)nc(-c2ccccn2)n1 | 116 | -2.48
Cc1cccc(-c2[nH]c(C(C)(C)C)nc2-c2ccc3nccnc3c2)n1 | 102 | -5.22

Compound | normalized SmoIP GFP fluorescence [1] [%] | normalized SmoIP GFP fluorescence [2] [%]
Nc1nnc(-c2cccc(Cl)c2Cl)c(N)n1 [lamotrigine] | 101 | -3.5
Cc1cc(-c2ncc(CC(=O)Nc3ccc(-c4cnccn4)cn3)cc2C)ccn1 | 130 | -1.23
CN(C)CCC[C@@]1(c2ccc(F)cc2)OCc2cc(C#N)ccc21 [escitalopram-oxalate] | 107 | -1.12
CCCCc1nc(Cl)c(CO)n1Cc1ccc(-c2ccccc2-c2nnn[nH]2)cc1 [losartan-potassium] | 90.8 | -1.56
CCc1c2c(nc3ccc(O)cc13)-c1cc3c(c(=O)n1C2)COC(=O)[C@]3(O)CC | 95.2 | 5.3
O=C(/C=C\n1cnc(-c2cc(C(F)(F)F)cc(C(F)(F)F)c2)n1)NNc1cnccn1 | 109 | 1.33
Oc1ccc(/C=C/c2cc(O)cc(O)c2)cc1 [Resveratrol] | 104 | -4.25
O=P(O)(O)C(O)(Cn1ccnc1)P(=O)(O)O [Zoledronic-Acid] | 98.3 | -5.54
CC(C(=O)O)c1ccc2c(c1)CC(=O)c1ccccc1S2 (stereo not drawn) [zaltoprofen] | 111 | -1.97
O=C(COc1ccc(Cl)cc1)NC1CCC(NC(=O)COc2ccc(Cl)cc2)CC1 (stereo not drawn) [isrib-trans-isomer] | 109 | 7.06
Nc1nccc2c1ncn2[C@@H]1C=C(CO)[C@@H](O)[C@H]1O [3-deazaneplanocin-a-dznep] | 142 | 0.702
CCCCOc1ccc(CC(=O)NO)cc1 [bufexamac] | 98.6 | -3.05
Cc1c(NC(=O)OC[C@@H]2COCCN2)cn2ncnc(Nc3ccc4c(cnn4Cc4cccc(F)c4)c3)c12 | 128 | 16.5
CCCCc1oc2ccccc2c1C(=O)c1cc(I)c(OCCN(CC)CC)c(I)c1 [amiodarone-hcl] | 112 | 1.69
Cc1cc(C)c2c(c1)[C@@H](N(Cc1cc(C(F)(F)F)cc(C(F)(F)F)c1)c1nnn(C)n1)CCCN2CC1CCC(C(=O)O)CC1 (stereo partly drawn) | 105 | -5.15
COc1ccc([C@@H]2CC(=O)c3c(O)cc(O)cc3O2)cc1O [Hesperetin] | 111 | -18.9
c1ccc2c(c1)CCCC2C1=NCCN1 (stereo not drawn) [tetrahydrozoline-hcl] | 115 | -0.491
